Laboratory results published in PubChem BioAssay AID1159580 (chemical genetic matrix, 2015).
In all, about 5,500 compounds went through this assay and about 2,000 (36%) were called active. About 18% were inconclusive and are not listed. No stated cut-off is given here; in the data, active means normalized growth mostly below about 0.91 (no sharp cut-off); inconclusive means no clear call, values can overlap the other calls; inactive means mostly above about 0.92. This is one part of the list.

Experiment: chemical genetic growth profiling, strain panel (AID 1159580);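 further: tested at 20 µM; growth read once vehicle control cultures reached saturation at 30 °C; 1 = growth at the plate median or of vehicle wells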
Settings: S. cerevisiae deletion strains, growth OD
[1] = locus YBR229C, strain ROT2, stronger effect = lower value
[2] = locus YCL061C, strain MRC1, stronger effect = lower value
[3] = locus YDL101C, strain DUN1, stronger effect = lower value
[4] = locus YDL134C, strain PPH21, stronger effect = lower value
[5] = locus YDR150W, strain NUM1, stronger effect = lower value
[6] = locus YEL061C, strain CIN8, stronger effect = lower value
[7] = locus YHR030C, strain SLT2, stronger effect = lower value
[8] = locus YJR043C, strain POL32, stronger effect = lower value
[9] = locus YLR039C, strain RIC1, stronger effect = lower value
[10] = locus YMR263W, strain SAP30, stronger effect = lower value
[11] = locus YMR307W, strain GAS1, stronger effect = lower value
[12] = locus YNL322C, strain KRE1, stronger effect = lower value
[13] = locus YPL055C, strain LGE1, stronger effect = lower value

Measured: normalized growth

CCOC(=O)c1[nH]c(Cc2[nH]c(C(=O)OCC)c(C)c2C)c(C)c1C
inactive: locus YAL013W, strain DEP1, stronger effect = lower value 1 | [1] 1.02 | [2] 1.02 | [3] 1.03 | [4] 1.01 | [5] 0.978 | [6] 1.01 | locus YGR078C, strain PAC10, stronger effect = lower value 1.02 | [7] 1.06 | locus YHR087W, strain rtc3, stronger effect = lower value 1.01 | [8] 1.04 | locus YKL190W, strain CNB1, stronger effect = lower value 1.01 | [9] 0.981 | locus YLR058C, strain SHM2 (second series), stronger effect = lower value 1.02 | locus YLR085C, strain ARP6, stronger effect = lower value 1.01 | locus YLR262C, strain YPT6, stronger effect = lower value 0.981 | locus YML094W, strain GIM5, stronger effect = lower value 0.988 | locus YMR219W, strain ESC1, stronger effect = lower value 1.01 | [10] 1.02 | [11] 0.948 | locus YNL153C, strain GIM3, stronger effect = lower value 1.02 | locus YNL298W, strain CLA4 (second series), stronger effect = lower value 1.04 | [12] 1 | locus YNR030W, strain Alg12, stronger effect = lower value 1.04 | [13] 0.994 | locus YPL241C, strain CIN2, stronger effect = lower value 1.01 | locus YPR135W, strain CTF4, stronger effect = lower value 1.08

CCOC(=O)c1c(C)cc(O)c(C)c1O
inactive: locus YBR021W, strain FUR4, stronger effect = lower value 0.975 | [1] 0.976 | locus YCL029C, strain bik1, stronger effect = lower value 0.955 | locus YDL035C, strain GPR1, stronger effect = lower value 1.01 | locus YDL074C, strain BRE1, stronger effect = lower value 0.981 | [3] 0.986 | [4] 0.979 | locus YDL185W, strain tfp1, stronger effect = lower value 0.969 | locus YDL192W, strain arf1, stronger effect = lower value 0.931 | [5] 0.98 | locus YDR162C, strain NBP2, stronger effect = lower value 0.966 | locus YDR502C, strain sam2, stronger effect = lower value 0.929 | [6] 0.975 | locus YER110C, stronger effect = lower value 0.938 | locus YER155C, strain BEM2, stronger effect = lower value 0.941 | locus YER167W, strain BCK2, stronger effect = lower value 0.961 | locus YGL078C, strain dbp3, stronger effect = lower value 0.968 | locus YGL248W, strain PDE1, stronger effect = lower value 0.992 | locus YGR135W, strain pre9, stronger effect = lower value 0.931 | locus YGR252W, strain gcn5, stronger effect = lower value 1.07 | [7] 0.978 | locus YHR079C, strain IRE1 (second series), stronger effect = lower value 0.945 | locus YHR094C, strain hxt1, stronger effect = lower value 0.932 | locus YHR129C, strain ARP1, stronger effect = lower value 0.988 | locus YHR200W, strain rpn10, stronger effect = lower value 0.933 | locus YIL066C, strain RNR3, stronger effect = lower value 0.999 | locus YIL073C, strain SPO22, stronger effect = lower value 1.02 | locus YIR030C, strain dcg1, stronger effect = lower value 0.952 | locus YJL095W, strain BCK1, stronger effect = lower value 0.936 | locus YJL134W, strain LCB3, stronger effect = lower value 0.965 | locus YJL168C, strain set2, stronger effect = lower value 0.945 | locus YJL187C, strain SWE1 (second series), stronger effect = lower value 0.996 | [8] 0.949 | locus YKL009W, strain mrt4, stronger effect = lower value 1.01 | locus YKL068W, stronger effect = lower value 0.945 | locus YKL085W, strain MDH1 (second series), stronger effect = lower value 0.943 | locus YKL085W, strain MDH1, stronger effect = lower value 0.943 | [9] 1.04 | locus YLR058C, strain SHM2, stronger effect = lower value 0.97 | locus YLR102C, strain apc9, stronger effect = lower value 0.946 | locus YLR268W, strain sec22, stronger effect = lower value 0.918 | locus YLR330W, strain CHS5, stronger effect = lower value 0.976 | locus YML016C, strain PPZ1, stronger effect = lower value 0.956 | locus YML032C, strain rad52, stronger effect = lower value 0.917 | locus YML124C, strain tub3, stronger effect = lower value 0.935 | locus YMR078C, strain ctf18, stronger effect = lower value 0.924 | locus YMR223W, strain ubp8, stronger effect = lower value 0.952 | [10] 0.97 | [11] 0.923 | locus YNL067W, strain RPL9B, stronger effect = lower value 0.978 | locus YNL233W, strain BNI4, stronger effect = lower value 0.956 | locus YNL250W, strain rad50, stronger effect = lower value 0.963 | locus YNL271C, strain bni1, stronger effect = lower value 0.941 | locus YNL298W, strain CLA4, stronger effect = lower value 0.964 | [12] 0.968 | locus YNR052C, strain pop2, stronger effect = lower value 0.993 | locus YOL006C, strain TOP1, stronger effect = lower value 0.887 | locus YOL012C, strain htz1 0.713 | locus YOR061W, strain CKA2, stronger effect = lower value 0.98 | locus YOR069W, strain VPS5, stronger effect = lower value 0.975 | locus YOR136W, strain idh2, stronger effect = lower value 0.957 | locus YOR144C, strain elg1, stronger effect = lower value 0.939 | locus YOR184W, strain ser1, stronger effect = lower value 0.89 | locus YOR316C, strain cot1, stronger effect = lower value 0.959 | [13] 0.954 | locus YPR141C, strain kar3, stronger effect = lower value 0.924 | locus YPR163C, strain tif3, stronger effect = lower value 0.918 | locus YPR167C, strain met16, stronger effect = lower value 0.945 | strain wtn01, stronger effect = lower value 0.909
active: locus YDR101C, strain arx1, stronger effect = lower value 0.901 | locus YDR318W, strain mcm21, stronger effect = lower value 0.901 | locus YDR388W, stronger effect = lower value 0.916 | locus YGL086W, strain mad1, stronger effect = lower value 0.916 | locus YIL125W, strain kgd1, stronger effect = lower value 0.922 | locus YKR001C, strain vps1, stronger effect = lower value 0.887 | locus YLR371W, strain rom2, stronger effect = lower value 0.717 | locus YLR418C, strain cdc73, stronger effect = lower value 0.806 | locus YNL307C, strain MCK1, stronger effect = lower value 0.875 | locus YOL147C, strain pex11, stronger effect = lower value 0.914 | locus YPR119W, strain clb2, stronger effect = lower value 0.928

CCOC(=O)c1c(C)c(Cl)c(O)c(Cl)c1O
active: locus YAL021C, strain ccr4, stronger effect = lower value 0.682 | locus YAL026C, strain drs2, stronger effect = lower value 0.469 | locus YAL030W, strain snc1, stronger effect = lower value 0.692 | locus YBL061C, strain skt5, stronger effect = lower value 0.637 | locus YBR009C, strain hhf1, stronger effect = lower value 0.407 | locus YBR023C, strain chs3, stronger effect = lower value 0.589 | locus YBR171W, strain sec66, stronger effect = lower value 0.619 | locus YBR231C, strain swc5, stronger effect = lower value 0.469 | locus YBR279W, strain paf1, stronger effect = lower value 0.686 | locus YCL011C, strain gbp2, stronger effect = lower value 0.499 | locus YCL016C, strain dcc1, stronger effect = lower value 0.495 | [2] 0.408 | locus YCL069W, strain vba3, stronger effect = lower value 0.407 | locus YCR088W, strain abp1, stronger effect = lower value 0.517 | locus YDL005C, strain med2, stronger effect = lower value 0.76 | locus YDL040C, strain nat1, stronger effect = lower value 0.663 | locus YDR001C, strain nth1, stronger effect = lower value 0.516 | locus YDR069C, strain doa4, stronger effect = lower value 0.72 | locus YDR137W, strain rgp1, stronger effect = lower value 0.266 | locus YDR159W, strain sac3, stronger effect = lower value 0.459 | locus YDR195W, strain ref2 0.697 | locus YDR297W, strain sur2, stronger effect = lower value 0.677 | locus YDR334W, strain swr1, stronger effect = lower value 0.361 | locus YDR335W, strain msn5, stronger effect = lower value 0.517 | locus YDR392W, strain spt3, stronger effect = lower value 0.0936 | locus YEL003W, strain gim4, stronger effect = lower value 0.397 | locus YEL037C, strain rad23, stronger effect = lower value 0.666 | locus YEL061C, strain CIN8 (second series), stronger effect = lower value 0.171 | locus YER015W, strain faa2, stronger effect = lower value 0.652 | locus YER016W, strain bim1, stronger effect = lower value 0.559 | locus YER111C, strain swi4, stronger effect = lower value 0.189 | locus YER155C, strain BEM2 (second series), stronger effect = lower value 0.15 | locus YFR010W, strain ubp6, stronger effect = lower value 0.696 | locus YGL167C, strain pmr1, stronger effect = lower value 0.67 | locus YGL173C, strain kem1, stronger effect = lower value 0.512 | locus YGL227W, strain vid30, stronger effect = lower value 0.188 | locus YGL240W, strain doc1, stronger effect = lower value 0.375 | locus YGL253W, strain hxk2, stronger effect = lower value 0.254 | locus YHR013C, strain ard1, stronger effect = lower value 0.634 | locus YHR027C, strain rpn1, stronger effect = lower value 0.719 | locus YHR142W, strain chs7, stronger effect = lower value 0.245 | locus YJL092W, strain hpr5, stronger effect = lower value 0.456 | locus YJL095W, strain BCK1 (second series), stronger effect = lower value 0.292 | locus YJL115W, strain asf1, stronger effect = lower value 0.667 | locus YJL129C, strain trk1, stronger effect = lower value 0.261 | locus YJL154C, strain vps35, stronger effect = lower value 0.702 | locus YJL164C, strain tpk1, stronger effect = lower value 0.467 | locus YJL166W, strain qcr8, stronger effect = lower value 0.448 | locus YJL187C, strain SWE1, stronger effect = lower value 0.61 | locus YKL160W, strain elf1, stronger effect = lower value 0.454 | locus YKR026C, strain gcn3, stronger effect = lower value 0.697 | locus YKR091W, strain srl3, stronger effect = lower value 0.677 | locus YLL001W, strain dnm1, stronger effect = lower value 0.563 | locus YLL026W, stronger effect = lower value 0.436 | locus YLL041C, strain sdh2, stronger effect = lower value 0.635 | locus YLR027C, strain aat2, stronger effect = lower value 0.517 | locus YLR221C, strain rsa3, stronger effect = lower value 0.398 | locus YLR258W, strain gsy2, stronger effect = lower value 0.561 | locus YLR262C, strain YPT6 (second series), stronger effect = lower value 0.277 | locus YLR320W, strain mms22, stronger effect = lower value 0.27 | locus YLR342W, strain FKS1, stronger effect = lower value 0.369 | locus YLR357W, strain rsc2, stronger effect = lower value 0.64 | locus YLR370C, strain arc18, stronger effect = lower value 0.701 | locus YLR384C, strain iki3, stronger effect = lower value 0.681 | locus YML120C, strain ndi1, stronger effect = lower value 0.409 | locus YMR058W, strain fet3, stronger effect = lower value 0.429 | locus YMR125W, strain sto1, stronger effect = lower value 0.259 | locus YMR129W, stronger effect = lower value 0.651 | locus YMR205C, strain PFK2, stronger effect = lower value 0.283 | locus YMR231W, strain pep5, stronger effect = lower value 0.361 | locus YNL071W, strain lat1, stronger effect = lower value 0.127 | locus YNL209W, strain ssb2, stronger effect = lower value 0.753 | locus YNL248C, strain rpa49, stronger effect = lower value 0.645 | locus YNL322C, strain KRE1 (second series), stronger effect = lower value 0.783 | locus YNR049C, strain mso1, stronger effect = lower value 0.432 | locus YOR001W, strain rrp6, stronger effect = lower value 0.4 | locus YOR070C, strain gyp1, stronger effect = lower value 0.499 | locus YOR080W, strain dia2, stronger effect = lower value 0.701 | locus YOR083W, strain WHI5, stronger effect = lower value 0.608 | locus YOR106W, strain vam3, stronger effect = lower value 0.459 | locus YOR265W, strain rbl2, stronger effect = lower value 0.676 | locus YOR270C, strain vph1, stronger effect = lower value 0.214 | locus YOR290C, strain snf2, stronger effect = lower value 0.424 | locus YPL051W, strain arl3, stronger effect = lower value 0.414 | locus YPL078C, strain atp4, stronger effect = lower value 0.391 | locus YPL106C, strain sse1, stronger effect = lower value 0.568 | locus YPL240C, strain hsp82, stronger effect = lower value 0.492
